Reference: PubChem BioAssay (EPA / NIEHS)
Several values for one entry are separate records, joined by “and”; a condition that tells them apart may be missing. Identical values can stand only once. Results filed as inconclusive are left out. A structure can be active in one record and inactive in another. Activity calls are given as the source filed them. How the source made its calls: active means hit-call score of the fitted dose curve at least 0.9, where 1 is the maximum; inconclusive means response in the unintended direction; inactive means score below 0.9.

Each compound was assayed against human Fibroblast Growth Factor Receptor 1 (FGFR1), FGFR1 (gene 2260) (UniProt P11362) (assay: NVS_ENZ_hFGFR1: NovaScreen (NVS) Enzymatic Assay for human Fibroblast Growth Factor Receptor 1 (FGFR1) (AID 2283159);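 on AC50: hits lower the signal so potencies describe inhibitors of the kinase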).
Chain of human Fibroblast Growth Factor Receptor 1 (FGFR1), FGFR1 (gene 2260) (P11362 whole entry, looked up): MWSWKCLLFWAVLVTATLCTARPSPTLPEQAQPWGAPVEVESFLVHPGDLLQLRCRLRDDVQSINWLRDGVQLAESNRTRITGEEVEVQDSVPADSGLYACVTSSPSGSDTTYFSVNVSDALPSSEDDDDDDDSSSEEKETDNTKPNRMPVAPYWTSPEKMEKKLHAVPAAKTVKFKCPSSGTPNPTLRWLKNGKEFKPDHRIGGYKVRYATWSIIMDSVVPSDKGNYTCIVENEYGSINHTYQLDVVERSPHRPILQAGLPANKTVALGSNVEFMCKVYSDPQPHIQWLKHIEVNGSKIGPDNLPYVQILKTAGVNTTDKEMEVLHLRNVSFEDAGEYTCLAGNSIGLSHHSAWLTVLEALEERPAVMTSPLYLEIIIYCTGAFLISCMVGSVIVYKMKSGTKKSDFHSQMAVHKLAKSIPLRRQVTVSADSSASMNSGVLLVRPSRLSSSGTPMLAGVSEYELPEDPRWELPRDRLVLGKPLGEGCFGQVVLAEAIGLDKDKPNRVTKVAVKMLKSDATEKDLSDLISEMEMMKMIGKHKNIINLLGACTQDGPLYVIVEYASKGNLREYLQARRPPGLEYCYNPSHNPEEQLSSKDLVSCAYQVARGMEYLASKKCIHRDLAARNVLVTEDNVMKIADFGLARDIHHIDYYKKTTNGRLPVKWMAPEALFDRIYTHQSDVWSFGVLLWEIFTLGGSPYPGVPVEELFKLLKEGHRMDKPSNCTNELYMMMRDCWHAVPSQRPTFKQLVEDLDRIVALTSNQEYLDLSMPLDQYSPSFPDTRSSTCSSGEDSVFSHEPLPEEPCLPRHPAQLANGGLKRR
Method in brief: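 Cell-free recombinant kinase with fluorescent substrate, product separated by electrophoretic mobility shift; read 1 hour after dosing, loss of signal relative to DMSO. Initial screen in duplicate at 25 uM, actives followed in concentration series.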
For `C[N+]1(C)CCCCC1`, the outcome was “inactive”.
For `CN(C)[C@@H]1C(=O)C(C(N)=O)=C(O)[C@@]2(O)C(=O)C3=C(O)c4c(O)cccc4[C@@](C)(O)[C@H]3[C@H](O)[C@@H]12`, the AC50 was 5.86 µM (active) and 7.55 µM (active) and the outcome was “inactive”.
With `CCOC(=O)COc1cc(-c2nn(C)c(OC(F)F)c2Cl)c(F)cc1Cl` the outcome was “inactive”.
`CC[C@H](C)[C@H]1O[C@]2(C=C[C@@H]1C)C[C@@H]1C[C@@H](C/C=C(\C)[C@@H](O[C@H]3C[C@H](OC)[C@@H](O[C@H]4C[C@H](OC)[C@@H](NC)[C@H](C)O4)[C@H](C)O3)[C@@H](C)/C=C/C=C3\CO[C@@H]4[C@H](O)C(C)=C[C@@H](C(=O)O1)[C@]34O)O2` was tested, and the AC50 was 16.5 µM (active).

These compounds were tested against Glycogen synthase kinase-3 beta (Homo sapiens) (UniProt P49841) (assay: NVS_ENZ_hGSK3b: NovaScreen (NVS) Enzymatic Assay for human Glycogen Synthase Kinase-3 beta (GSK3b) (AID 2283165)).
Chain of Glycogen synthase kinase-3 beta (Homo sapiens) (P49841 whole entry, looked up): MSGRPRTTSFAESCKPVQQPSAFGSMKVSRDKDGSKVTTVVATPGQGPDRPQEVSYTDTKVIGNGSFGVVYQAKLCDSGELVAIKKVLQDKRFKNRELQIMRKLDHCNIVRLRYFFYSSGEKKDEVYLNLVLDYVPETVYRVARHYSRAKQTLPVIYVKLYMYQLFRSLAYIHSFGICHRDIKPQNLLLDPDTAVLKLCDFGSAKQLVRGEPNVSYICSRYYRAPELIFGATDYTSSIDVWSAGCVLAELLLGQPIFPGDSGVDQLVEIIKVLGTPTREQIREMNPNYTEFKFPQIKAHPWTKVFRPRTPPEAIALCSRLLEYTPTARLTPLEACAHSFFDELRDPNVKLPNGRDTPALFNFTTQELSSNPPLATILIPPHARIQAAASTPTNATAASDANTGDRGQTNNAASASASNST
Method in brief: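 Recombinant enzyme with specific fluorescent substrate, 1 h, product separated by electrophoretic mobility shift. Primary duplicate screen at 25 uM; actives (e.g. 30% inhibition) followed in singleton concentration-response to 50 uM. Signal loss fitted versus DMSO.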
`N#CSCSC#N` was tested, and the outcome was “inactive”.
With `CC1=NNC(=O)N(/N=C/c2cccnc2)C1` the AC50 was 32.8 µM (active).
For `Nc1c(Cl)cc([N+](=O)[O-])cc1Cl`, the outcome was “inactive”.
In the case of `CCNc1nc(Cl)nc(NC(C)(C)C#N)n1`, the outcome is reported as “inactive”.

The compounds below were run against human IkappaB Kinase alpha (IKKa), CHUK (gene 1147) (UniProt O15111) (assay: NVS_ENZ_hIKKa: NovaScreen (NVS) Enzymatic Assay for human IkappaB Kinase alpha (IKKa) (AID 2283167)).
Chain of human IkappaB Kinase alpha (IKKa), CHUK (gene 1147) (O15111 whole entry, looked up): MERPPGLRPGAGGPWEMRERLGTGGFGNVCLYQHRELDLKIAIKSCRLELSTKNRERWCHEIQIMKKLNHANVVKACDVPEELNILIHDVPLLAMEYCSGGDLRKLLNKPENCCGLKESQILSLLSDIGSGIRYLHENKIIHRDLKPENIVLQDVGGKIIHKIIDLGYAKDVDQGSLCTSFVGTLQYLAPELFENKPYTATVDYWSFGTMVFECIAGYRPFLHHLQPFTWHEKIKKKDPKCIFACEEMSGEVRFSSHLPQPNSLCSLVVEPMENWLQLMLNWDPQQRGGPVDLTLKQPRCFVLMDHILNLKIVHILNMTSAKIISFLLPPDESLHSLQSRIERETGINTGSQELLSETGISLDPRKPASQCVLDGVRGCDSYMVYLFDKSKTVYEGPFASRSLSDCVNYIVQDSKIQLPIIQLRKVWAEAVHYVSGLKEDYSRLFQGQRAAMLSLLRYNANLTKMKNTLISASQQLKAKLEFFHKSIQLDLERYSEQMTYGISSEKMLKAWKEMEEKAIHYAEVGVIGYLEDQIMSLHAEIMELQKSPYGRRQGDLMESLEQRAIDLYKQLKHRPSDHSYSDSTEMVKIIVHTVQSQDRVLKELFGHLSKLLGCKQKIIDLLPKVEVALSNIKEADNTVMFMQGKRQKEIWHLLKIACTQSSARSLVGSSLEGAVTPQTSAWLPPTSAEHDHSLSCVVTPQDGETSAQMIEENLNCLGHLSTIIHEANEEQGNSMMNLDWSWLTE
Protocol: NVS_ENZ_hIKKa is a biochemical, single-readout assay that uses extracted gene-proteins in a cell-free assay. Measurements were taken 1 hour after chemical dosing in a 384-well plate.NVS_ENZ_hIKKa is one of one assay component(s) measured or calculated from the NVS_ENZ_hIKKa assay. It is designed to make measurements of enzyme activity, a form of enzyme reporter, as detected with fluorescence intensity signals by Fluorescence and electrophoretic mobility shift technology.Data from the assay component NVS_ENZ_hIKKa was analyzed into 1 assay endpoint. This assay endpoint, NVS_ENZ_hIKKa, was analyzed in the positive analysis fitting direction relative to DMSO as the negative control and baseline of activity. Using a type of enzyme reporter, loss-of-signal activity can be used to understand changes in the enzymatic activity as they relate to the gene CHUK. Furthermore, this assay endpoint can be referred to as a primary readout, because this assay has produced multiple assay endpoints where this one serves a enzymatic activity function. To generalize the intended target to other relatable targets, this assay endpoint is annotated to the kinase intended target family, where the subfamily is serine/threonine kinase.
Binding assays used specific radioligands (tritiated, iodinated) with non-radioactive competitive displacement ligands in agonist or antagonist protocols (as indicated) and various reference compounds and inhibitors to titrate specific binding to receptors and transporters. Most enzyme assays (CYPs, kinases, phosphatases, proteases, HDACs) used recombinant protein and specific substrates (fluorescence mostly, some colorimetric and radioactive) and inhibitors, followed by a biochemical separation of substrate and product. All assays for the biochemical HTS were initially run in duplicate at a single concentration (10 uM for CYP450 assays and 25 uM for all others). Assay-chemical combinations meeting a pre-defined threshold (e.g., 30% inhibition and other criteria defined below) were then run in singleton concentration-response format with maximum concentration of 20 uM for CYPs and 50 uM for all others. Each assay was run with positive and negative controls, and concurrent controls on every plate. The follow-up (secondary) screen tested active chemical-pairs in concentration series, as well as a few additional assays not tested in the primary screen, some selected negative inactives, and several cases re-run in the concentration series for confirmatory purposes.
With `COc1cccc(C(=O)NN(C(=O)c2cc(C)cc(C)c2)C(C)(C)C)c1C` the outcome was “inactive”.
For `CC(C)N(C(=O)SCC(Cl)=C(Cl)Cl)C(C)C`, the outcome was “inactive”.
In the case of `CCC(CC)Nc1c([N+](=O)[O-])cc(C)c(C)c1[N+](=O)[O-]`, the outcome is reported as “inactive”.
For `S=C1NCCN1`, the outcome was “inactive”.

What follows are compounds tested against human Janus Kinase 2 (Jak2), JAK2 (gene 3717) (UniProt O60674) (assay: NVS_ENZ_hJak2: NovaScreen (NVS) Enzymatic Assay for human Janus Kinase 2 (Jak2) (AID 2283169)).
Chain of human Janus Kinase 2 (Jak2), JAK2 (gene 3717) (O60674 whole entry, looked up): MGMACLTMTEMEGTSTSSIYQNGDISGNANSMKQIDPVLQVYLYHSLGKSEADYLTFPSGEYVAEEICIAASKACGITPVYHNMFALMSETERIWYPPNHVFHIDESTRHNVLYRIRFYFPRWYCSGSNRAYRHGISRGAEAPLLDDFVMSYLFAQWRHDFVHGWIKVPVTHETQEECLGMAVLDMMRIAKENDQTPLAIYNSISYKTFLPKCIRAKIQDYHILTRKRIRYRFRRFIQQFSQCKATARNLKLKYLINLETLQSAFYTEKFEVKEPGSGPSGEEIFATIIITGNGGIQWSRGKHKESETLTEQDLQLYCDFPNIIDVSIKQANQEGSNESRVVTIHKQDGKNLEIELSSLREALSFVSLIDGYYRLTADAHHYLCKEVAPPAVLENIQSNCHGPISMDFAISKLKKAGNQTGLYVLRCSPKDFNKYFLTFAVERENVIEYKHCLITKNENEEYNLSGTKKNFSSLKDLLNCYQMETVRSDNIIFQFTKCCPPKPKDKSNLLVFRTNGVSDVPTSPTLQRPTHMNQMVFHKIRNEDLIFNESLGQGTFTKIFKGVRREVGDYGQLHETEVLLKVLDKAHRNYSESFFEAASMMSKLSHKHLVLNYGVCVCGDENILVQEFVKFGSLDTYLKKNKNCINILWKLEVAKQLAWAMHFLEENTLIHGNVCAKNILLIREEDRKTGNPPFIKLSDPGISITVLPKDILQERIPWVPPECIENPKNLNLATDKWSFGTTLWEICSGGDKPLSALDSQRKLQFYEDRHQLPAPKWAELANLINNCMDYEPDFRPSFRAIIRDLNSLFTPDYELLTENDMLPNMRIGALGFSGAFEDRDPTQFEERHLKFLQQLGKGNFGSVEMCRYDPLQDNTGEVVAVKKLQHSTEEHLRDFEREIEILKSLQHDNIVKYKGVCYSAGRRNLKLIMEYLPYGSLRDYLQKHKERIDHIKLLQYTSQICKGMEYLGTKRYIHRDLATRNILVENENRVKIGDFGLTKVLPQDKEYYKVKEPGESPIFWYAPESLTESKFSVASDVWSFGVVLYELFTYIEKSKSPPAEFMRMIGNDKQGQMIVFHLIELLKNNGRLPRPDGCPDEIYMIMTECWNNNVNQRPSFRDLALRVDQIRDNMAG
Method in brief: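 Cell-free recombinant human JAK2 enzyme activity assay, fluorescence/electrophoretic mobility shift read 1 h after dosing. Screened in duplicate at 25 uM, then concentration-response up to 50 uM; activity as signal loss relative to DMSO.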
With `Cc1cc(C2CC2)nc(Nc2ccccc2)n1` the outcome was “inactive”.
For `O=c1ccc(=O)[nH][nH]1`, the outcome was “inactive”.
In the case of `CC[C@H](C)[C@H]1O[C@]2(C=C[C@@H]1C)C[C@@H]1C[C@@H](C/C=C(\C)[C@@H](O[C@H]3C[C@H](OC)[C@@H](O[C@H]4C[C@H](OC)[C@@H](NC)[C@H](C)O4)[C@H](C)O3)[C@@H](C)/C=C/C=C3\CO[C@@H]4[C@H](O)C(C)=C[C@@H](C(=O)O1)[C@]34O)O2`, the AC50 is reported as 15.4 µM (active).
